From PubChem BioAssay (NCI)
This is part of a sample that, as a whole, favours compounds with a hit. Of some 83,000 tested, about 20% had one in any assay.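 Testing used 96-well plates and a 48-hour single-concentration exposure. Example: -40 means 40% of the starting cells died.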 Values without a mark were called inactive. The source made the active and inactive calls.

What follows are molecules tested on HL-60(TB) leukemia (assay: NCI-60 one-dose screen, 48 h (100 = growth as untreated, 0 = no growth, -100 = all killed)). Conditions: 10 µM unless noted.
Method: Growth inhibition of the HL-60(TB) human tumor cell line is measured as a screen for anti-cancer activity. Cells are grown in 96 well plates and exposed to the test compound for 48 hours. Compounds are tested at a single concentration, which is 10^-5 M for most compounds. The reported endpoint is percent growth (GI% or GIPRCNT), where numbers from 0 - 100% represent growth inhibition, and numbers from -100% - 0 represent cell death. For example, a value of 40 represents 60% growth inhibition. A value of 0 means no net growth occurred over the course of the experiment. A value of -40 indicates 40% of cells at the beginning of the experiment died by the end of the experiment. A value of -100 means all cells are dead at the end of the experiment.
NCI-60 Human Tumor Cell Lines Screen was performed using the standard one-dose NCI protocol, which is described in more detail at https://dtp.cancer.gov/discovery_development/nci-60/default.htm.
Compounds with GIPRCNT values below 10 were considered active. Activity score was based on GIPRCNT using the following formula: […]
Score is 0 for GIPRCNT values of 100 or above, 50 for GIPRCNT values of 0, and 100 for GIPRCNT values of -100.

Compound | growth
COc1ccc(C2=NN(C(C)=O)C(c3c(C)nn(-c4ccccc4)c3N3CCOCC3)C2)cc1 (stereo not given) | 101%
CC(=O)Nc1c(Br)cc2c(c1Br)Cc1cc(Br)ccc1-2 | 98.5%
COc1cc(/C=C2\CN(S(=O)(=O)c3ccc(C)cc3)C/C(=C\c3cc(CN4CCCC4)c(O)c(OC)c3)C2=O)cc(CN2CCCC2)c1O | -33.6% (active)
N/C(=N\OC(=O)c1ccccc1)C(Cc1ccccc1)C(=O)NOC(=O)c1ccccc1 (stereo not given) | -1.14% (active)
COc1ccc(CNc2ccc3nc(NC(=O)CN4CCCCCC4)sc3c2)cc1 | 47.4%
CC(C)=CCC[C@@H](C)[C@H]1CC[C@@]2(C)C3=C(CC[C@]12C)[C@@]1(C)CC[C@H](O)C(C)(C)[C@@H]1CC3 | 105%
O=C(Oc1cccc2cccnc12)c1ccccc1 | 93.7%
CCOC(=O)C1=C(C)NC(SCc2nnc(-c3ccc(Cl)cc3)o2)=NC1c1ccc(Br)cc1 (stereo not given) | 22.5%
NNc1ncnc2nc[nH]c12 | 35.3%
CS(=O)CC1=NC(=N)N=C1CS(C)=O (stereo not given) | 91.2%
OCCNc1nccc(N2CCN(c3ccnc4cc(Cl)ccc34)CC2)n1 | 47.8%
C=C(CBr)[C@@H]1CC[C@]2(C(=O)O)CC[C@]3(C)[C@H](CC[C@@H]4[C@@]5(C)CCC(=O)C(C)(C)[C@@H]5CC[C@]43C)[C@@H]12 | 71.7%
CCN1C(=O)N(CC)C2C1NN=c1s/c(=C\c3cnc(C)n3C)c(=O)n12 (stereo not given) | -33.3% (active)
C#Cc1cccc(Nc2ncnc3ccc(-c4cnc(Cl)c(NS(C)(=O)=O)c4)cc23)c1 | -5.77% (active)
Cc1ccc(S(=O)(=O)Nc2c(Br)cc(Br)cc2C(N)=O)cc1 | 83%
C[C@]12CCc3c(ccc4cc(O)ccc34)[C@@H]1C[C@H](O)[C@@H]2O | 132%
COc1ccc(/C=C2\CN(Cc3cn(CCCNc4ccnc5cc(Cl)ccc45)nn3)C/C(=C\c3ccc(OC)cc3)C2=O)cc1 | 53.1%
Cc1cc(=O)[nH]c(=O)n1Cc1cn(-c2c3ccccc3nc3ccccc23)nn1 | 16.3%
CCOC(=O)c1cc(C(=O)c2cc(OC)cc(OC)c2)n2ncccc12 | -21.7% (active)
Cc1ccccc1COc1ccc(-c2ccnn2-c2ccc(Cl)cc2)cc1 | 13.3%

Compound | growth
O=C(Nc1cccc(-n2cc(-c3ccncc3)c(-c3ccc(Cl)c(O)c3)n2)c1)Nc1ccc(Cl)c(C(F)(F)F)c1 | -11.2% (active)
CCCCCCCCCC(=O)Oc1ccc(/C(=C(/C)Cc2cccc(OC)c2)c2ccc(OCCN(C)C)cc2)cc1 | 112%
CN1CCN(CCCOc2cccc3nc(Nc4ccc(F)c(F)c4)ccc23)CC1 | 38.8%
Cc1ccc(C(=O)c2ccc(CC(=O)NN3C(=O)c4ccccc4C3=O)n2C)cc1 | 100%
COc1ccccc1/C=C(/C(=O)c1ccccc1)c1ccccc1 | 71.8%
Cc1ccccc1CNc1ncnc2[nH]ncc12 | 49.2%
Clc1ccc(I)c2ccccc12 | 98.1%
CN1CCN(CCOc2ccc(-c3cnc4c(-c5cccc(F)c5)cnn4c3)cc2)CC1 | 10.7%
N#Cc1c2cccnc2c2nnc3cc(Cl)c(Cl)cc3n12 | 23.3%
O=C1C(Cl)=C(NCCN2CCOCC2)C(=O)c2ncccc21 | -45.5% (active)
N#C/C(=C\c1ccc(F)cc1)n1nc2cccc(F)c2n1 | 8.65% (active)
CCOC(=O)c1c(NS(=O)(=O)c2ccc(C)cc2)sc2c1CCC1(C2)OCCO1 | 88.5%
O=S(=O)(N=C1C(Cl)=C(Cl)C(=NS(=O)(=O)c2ccccc2)C(Cl)=C1Cl)c1ccccc1 | 48.5%
Cc1cc(C)c2c(Nc3ncnc4c3sc3nc(C)cc(C)c34)n[nH]c2n1 | 99%
C[C@]12CC[C@@H]3c4ccc(OC(=O)Cc5ccc(N(CCCl)CCCl)cc5)cc4CC[C@H]3[C@@H]1CC[C@@H]2OC(=O)Cc1ccc(N(CCCl)CCCl)cc1 | 108%
O=C1/C(=C/c2ccccc2)CN(C(=O)c2cccnc2)C/C1=C\c1ccccc1 | -8.8% (active)
O=C(Cc1ccc(/C=C/C(=O)c2ncc[nH]2)cc1)Nc1cc(C(F)(F)F)cc(C(F)(F)F)c1 | 52.1%
NCCNc1nc2ccccc2c2c(=O)c3cc(F)ccc3sc12 | 62.8%
COc1cc2ncnc(-n3ncc4cc(NC(=O)Nc5ccc(Cl)c(C)c5)ccc43)c2cc1OC | 114%
N#C/C(=C/C=C/c1cccc(Cl)c1)S(=O)c1ccccc1 (stereo not given) | -18.9% (active)
